# In article PMC8384837, “Expanding the binding specificity for RNA recognition by a PUF domain”:
# Assays:
# Assay in all cases: yeast three-hybrid, YBZ-1, SC-Leu-His + 0.5 mM 3-AT, 4 days
# Settings in all cases: tags: N-Gal4 AD-HA kept; label: inside an RPR1-promoter hybrid RNA with tandem MS2 sites; ssRNA
# [1] = target: PUM1 PUF domain R2-RVE (Homo sapiens, UniProt Q14671 828-1176, N899R;Y900V;Q903E)
# Outline: (§1)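 Pumilio-1 PUF domain libraries, randomized (NNK) at the three base-contacting residues of each repeat, were co-expressed with matching RNA elements from a centromeric plasmid in strain YBZ-1 (LexA–MS2 coat fusion, HIS3 reporter). Transformants were plated on SC-Leu (input) and SC-Leu-His + 0.5 mM 3-AT (selection) for four days, and repeat regions were PCR-amplified and Illumina-sequenced. The interaction score is the log2 change in variant frequency from input to selection, with pseudocount 1 where absent.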
# [2] = target: PUM1 PUF domain R4-ACG (Homo sapiens, UniProt Q14671 828-1176, N971A;H972C;Q975G)
# Outline: as §1
# [3] = target: PUM1 PUF domain R4-PFN (Homo sapiens, UniProt Q14671 828-1176, N971P;H972F;Q975N)
# Outline: as §1
# [4] = target: PUM1 PUF domain R4-GRA (Homo sapiens, UniProt Q14671 828-1176, N971G;H972R;Q975A)
# Outline: as §1
# [5] = target: PUM1 PUF domain R5-GGR (Homo sapiens, UniProt Q14671 828-1176, C1007G;R1008G;Q1011R)
# Outline: as §1
# [6] = target: PUM1 PUF domain R5-RHF (Homo sapiens, UniProt Q14671 828-1176, C1007R;R1008H;Q1011F)
# Outline: as §1
# [7] = target: PUM1 PUF domain R8-RFT (Homo sapiens, UniProt Q14671 828-1176, N1122R;Y1123F;Q1126T)
# Outline: as §1
# [8] = target: PUM1 PUF domain R8-HWG (Homo sapiens, UniProt Q14671 828-1176, N1122H;Y1123W;Q1126G)
# Outline: as §1
# [9] = target: PUM1 PUF domain R1-KGS (Homo sapiens, UniProt Q14671 828-1176, S863K;R864G;Q867S)
# Outline: as §1
# [10] = target: PUM1 PUF domain R8-YHR (Homo sapiens, UniProt Q14671 828-1176, N1122Y;Y1123H;Q1126R)
# Outline: as §1
# Chain of PUM1 PUF domain R4-ACG (Q14671 828-1176 N971A/H972C/Q975G): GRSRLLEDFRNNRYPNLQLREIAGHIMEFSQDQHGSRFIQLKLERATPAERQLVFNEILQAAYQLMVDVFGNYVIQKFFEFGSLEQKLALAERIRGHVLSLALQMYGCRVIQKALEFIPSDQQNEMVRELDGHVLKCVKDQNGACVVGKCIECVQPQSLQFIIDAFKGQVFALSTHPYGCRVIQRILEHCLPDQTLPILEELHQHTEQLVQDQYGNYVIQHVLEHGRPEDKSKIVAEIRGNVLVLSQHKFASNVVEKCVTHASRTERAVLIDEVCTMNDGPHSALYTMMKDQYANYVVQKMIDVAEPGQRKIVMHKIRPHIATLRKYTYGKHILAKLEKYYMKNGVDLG
# Chain of PUM1 PUF domain R4-GRA (Q14671 828-1176 N971G/H972R/Q975A): as the sequence (Q14671 828-1176 N971A/H972C/Q975G) above, with A144G, C145R, G148A counted along it
# Chain of PUM1 PUF domain R8-RFT (Q14671 828-1176 N1122R/Y1123F/Q1126T): as the sequence (Q14671 828-1176 N971A/H972C/Q975G) above, with A144N, C145H, G148Q, N295R, Y296F, Q299T counted along it
# Chain of PUM1 PUF domain R5-RHF (Q14671 828-1176 C1007R/R1008H/Q1011F): as the sequence (Q14671 828-1176 N971A/H972C/Q975G) above, with A144N, C145H, G148Q, C180R, R181H, Q184F counted along it
# Chain of PUM1 PUF domain R1-KGS (Q14671 828-1176 S863K/R864G/Q867S): as the sequence (Q14671 828-1176 N971A/H972C/Q975G) above, with S36K, R37G, Q40S, A144N, C145H, G148Q counted along it
# Chain of PUM1 PUF domain R8-HWG (Q14671 828-1176 N1122H/Y1123W/Q1126G): as the sequence (Q14671 828-1176 N971A/H972C/Q975G) above, with A144N, C145H, G148Q, N295H, Y296W, Q299G counted along it
# Chain of PUM1 PUF domain R5-GGR (Q14671 828-1176 C1007G/R1008G/Q1011R): as the sequence (Q14671 828-1176 N971A/H972C/Q975G) above, with A144N, C145H, G148Q, C180G, R181G, Q184R counted along it
# Chain of PUM1 PUF domain R4-PFN (Q14671 828-1176 N971P/H972F/Q975N): as the sequence (Q14671 828-1176 N971A/H972C/Q975G) above, with A144P, C145F, G148N counted along it
# Chain of PUM1 PUF domain R2-RVE (Q14671 828-1176 N899R/Y900V/Q903E): as the sequence (Q14671 828-1176 N971A/H972C/Q975G) above, with N72R, Y73V, Q76E, A144N, C145H, G148Q counted along it
# Chain of PUM1 PUF domain R8-YHR (Q14671 828-1176 N1122Y/Y1123H/Q1126R): as the sequence (Q14671 828-1176 N971A/H972C/Q975G) above, with A144N, C145H, G148Q, N295Y, Y296H, Q299R counted along it
sequence,measurement,setting,value
GGCUAGAACUAGUGGAUCCCCCGGCGCCCGGCGGCUCGAGCCCGGGUAAGUGUAAAGAGUCUGCAUGCCGCCGGGCGCCAUGCCUGCAGGUCGACUCUAGAAAACAUG,binding signal,[1],2.9 log2 enrichment (interaction score)
GGCUAGAACUAGUGGAUCCCCCGGCGCCCGGCGGCUCGAGCCCGGGUAAGUGUAUAUAGUCUGCAUGCCGCCGGGCGCCAUGCCUGCAGGUCGACUCUAGAAAACAUG,binding signal,[2],0.66 log2 enrichment (interaction score)
same,binding signal,[3],6.39 log2 enrichment (interaction score)
same,binding signal,[4],2.46 log2 enrichment (interaction score)
GGCUAGAACUAGUGGAUCCCCCGGCGCCCGGCGGCUCGAGCCCGGGUAAGUGUCAAUAGUCUGCAUGCCGCCGGGCGCCAUGCCUGCAGGUCGACUCUAGAAAACAUG,binding signal,[5],4.92 log2 enrichment (interaction score)
same,binding signal,[6],2.99 log2 enrichment (interaction score)
GGCUAGAACUAGUGGAUCCCCCGGCGCCCGGCGGCUCGAGCCCGGGUAAGUGUAAAUAGUCUGCAUGCCGCCGGGCGCCAUGCCUGCAGGUCGACUCUAGAAAACAUG,binding signal,[2],3.13 log2 enrichment (interaction score)
same,binding signal,[7],4.66 log2 enrichment (interaction score)
same,binding signal,[8],4.47 log2 enrichment (interaction score)
same,binding signal,[4],4.39 log2 enrichment (interaction score)
GGCUAGAACUAGUGGAUCCCCCGGCGCCCGGCGGCUCGAGCCCGGGUAAGUGUAAAUCGUCUGCAUGCCGCCGGGCGCCAUGCCUGCAGGUCGACUCUAGAAAACAUG,binding signal,[9],5.23 log2 enrichment (interaction score)
GGCUAGAACUAGUGGAUCCCCCGGCGCCCGGCGGCUCGAGCCCGGGUAAGUGUAAAUUGUCUGCAUGCCGCCGGGCGCCAUGCCUGCAGGUCGACUCUAGAAAACAUG,binding signal,[9],4.48 log2 enrichment (interaction score)
GGCUAGAACUAGUGGAUCCCCCGGCGCCCGGCGGCUCGAGCCCGGGUAAGCGUAAAUAGUCUGCAUGCCGCCGGGCGCCAUGCCUGCAGGUCGACUCUAGAAAACAUG,binding signal,[7],5.64 log2 enrichment (interaction score)
same,binding signal,[8],4.11 log2 enrichment (interaction score)
same,binding signal,[10],3.34 log2 enrichment (interaction score)
GGCUAGAACUAGUGGAUCCCCCGGCGCCCGGCGGCUCGAGCCCGGGUAAGUGUACAUAGUCUGCAUGCCGCCGGGCGCCAUGCCUGCAGGUCGACUCUAGAAAACAUG,binding signal,[2],1.1 log2 enrichment (interaction score)
same,binding signal,[4],1.92 log2 enrichment (interaction score)
GGCUAGAACUAGUGGAUCCCCCGGCGCCCGGCGGCUCGAGCCCGGGUAAGUGUUAAUAGUCUGCAUGCCGCCGGGCGCCAUGCCUGCAGGUCGACUCUAGAAAACAUG,binding signal,[5],1.88 log2 enrichment (interaction score)
same,binding signal,[6],3.71 log2 enrichment (interaction score)
